Laboratory results taken from PubChem BioAssay (NCATS).
Records with an inconclusive call do not appear. Where a call stands in place of a potency, no number is given. The source made the active and inactive calls. The call rests on the fitted dose curve; in most records, active means well fitted inhibition curve with a large enough effect; inconclusive means small, poorly fitted or top-dose-only effect; inactive means flat fitted curve, though single readings scatter.

Key:
[1] = target: Glutathione peroxidase 1 (Homo sapiens) (UniProt P07203); assay: Primary qHTS Assay for Inhibitors of Recombinant Selenoprotein Glutathione Peroxidase 1 (GPX1) (AID 1845191)
In short: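 Recombinant GPX1 (10 nM final) was preincubated with compound for 30 min at room temperature, then reacted with 1 mM GSH, 0.5 mM CHP, 0.5 mM NADPH and 100 nM glutathione reductase; NADPH fluorescence (340/450 nm) was read at 0 and 15 min.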

[2] = target: Phospholipid hydroperoxide glutathione peroxidase GPX4 (Homo sapiens) (UniProt P36969); assay: Primary qHTS Assay for Inhibitors of Recombinant Selenoprotein Glutathione Peroxidase 4 (GPX4) (AID 1845192)
In short: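 GR-coupled readout: 100 nM GR, 1 mM GSH, 0.5 mM NADPH; NADPH fluorescence (ex 340/em 450 nm) read at t=0 and after 15 min RT. GPX4 200 nM, preincubated 30 min with compound; substrate 0.5 mM CHP.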
Further: nearly all actives have a fitted effect of over 65% in size.

Sequence of Phospholipid hydroperoxide glutathione peroxidase GPX4 (Homo sapiens) (P36969 whole entry, looked up): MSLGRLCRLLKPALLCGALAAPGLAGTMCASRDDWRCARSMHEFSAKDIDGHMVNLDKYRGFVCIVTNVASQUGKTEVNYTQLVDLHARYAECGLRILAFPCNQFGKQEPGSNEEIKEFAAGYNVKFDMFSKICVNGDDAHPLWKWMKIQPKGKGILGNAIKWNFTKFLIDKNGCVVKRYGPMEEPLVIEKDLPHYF
Sequence of Glutathione peroxidase 1 (Homo sapiens) (P07203 whole entry, looked up): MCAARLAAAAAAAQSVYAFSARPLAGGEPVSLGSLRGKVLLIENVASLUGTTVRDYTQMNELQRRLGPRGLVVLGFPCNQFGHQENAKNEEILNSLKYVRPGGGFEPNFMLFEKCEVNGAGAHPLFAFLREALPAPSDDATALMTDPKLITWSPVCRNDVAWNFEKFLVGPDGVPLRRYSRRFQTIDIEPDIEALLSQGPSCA

| SMILES | outcome [1] | outcome [2] | Potency [1] | Potency [2] |
| --- | --- | --- | --- | --- |
| C/C(=C(\CCOP(=O)(O)O)SC(=O)c1ccccc1)N(C=O)Cc1cnc(C)nc1N | inactive [at 4.49 µM] | inactive [at 4.52 µM] | – | – |
| OCc1cc(C(O)CNCCCCCCOCCCCc2ccccc2)ccc1O (centres undefined) | – | – | inactive | inactive |
| CCOC(=O)c1ccc(O)cc1 | – | – | inactive | inactive |
| CCn1cc(C(=O)O)c(=O)c2cnc(N3CCNCC3)nc21 | – | – | inactive | inactive |
| O=C(O)Cc1sc(-c2ccccc2)nc1-c1ccc(Cl)cc1 | – | – | inactive | inactive |
| O=C(O)CC(O)C(=O)O (centres undefined) | – | – | inactive | inactive |
| COc1ccc2cc1Oc1cc3c(cc1OC)CC[N+](C)(C)[C@H]3Cc1ccc(cc1)Oc1c(OC)c(OC)cc3c1[C@@H](C2)[N+](C)(C)CC3 | – | – | inactive | inactive |
| NCCNCCNCCNCCN | inactive [at 9.52 µM] | inactive [at 9.73 µM] | – | – |
| O=C1c2c(O)cccc2Cc2cccc(O)c21 | – | – | inactive | inactive |
| N[C@@H](CSCCCO)C(=O)O | – | – | inactive | inactive |
| CC(O)COc1ccccc1 (centres undefined) | – | – | inactive | inactive |
| O=C(O)[C@H](O)c1ccccc1 | – | – | inactive | inactive |
| Cn1cc[nH]c1=S | – | – | inactive | inactive |
| NC(=O)N/N=C/c1ccc([N+](=O)[O-])o1 | – | – | inactive | inactive |
| NCCNCCNCCN | – | – | inactive | inactive |
| NC(=O)NC(=O)Cc1ccccc1 | – | – | inactive | inactive |
| C[C@H]1O[C@H](O[C@H]2[C@H](O)[C@@H](O)[C@@H](O[C@H]3[C@H](O)[C@@H](O)[C@H](O)O[C@@H]3CO)O[C@@H]2CO)[C@H](O)[C@@H](O)[C@@H]1N[C@H]1C=C(CO)[C@@H](O)[C@H](O)[C@H]1O | – | – | inactive | inactive |
| NC(=O)c1ncn([C@@H]2O[C@H](CO)[C@@H](O)[C@H]2O)c1N | – | – | inactive | inactive |
| CN(N=O)C(=O)N[C@@H]1[C@@H](O)[C@H](O)[C@@H](CO)O[C@@H]1O | – | – | inactive | inactive |

| SMILES | outcome [1] | outcome [2] | Potency [1] | Potency [2] |
| --- | --- | --- | --- | --- |
| C[C@@H]1CCN(C(=O)[C@H](CCCN=C(N)N)NS(=O)(=O)c2cccc3c2NC[C@H](C)C3)[C@@H](C(=O)O)C1 | – | – | inactive | inactive |
| Oc1ccc(C(O)CNCCCCCCNCC(O)c2ccc(O)c(O)c2)cc1O (centres undefined) | – | – | inactive | inactive |
| OCC(CO)N[C@H]1C[C@](O)(CO)[C@@H](O)[C@H](O)[C@H]1O | – | – | inactive | inactive |
| CCCCCCCCCCCCCCCCCCOCC(O)CO (centres undefined) | – | – | inactive | inactive |
| CCCCCCCCCCCCOS(=O)(=O)O | – | – | inactive | inactive |
| C[C@H](N)[C@H](O)c1cccc(O)c1 | – | – | inactive | inactive |
| CCCOC(=O)c1ccccc1 | – | – | inactive | inactive |
| O=C1NS(=O)(=O)c2ccccc21 | – | – | inactive | inactive |
| CN1CCCCC1CCN1c2ccccc2Sc2ccc(S(C)=O)cc21 (centres undefined) | – | – | inactive | inactive |
| Cc1cc2c(cc1S(N)(=O)=O)S(=O)(=O)CCC2 | – | – | inactive | inactive |
| Nc1ccc(S(=O)(=O)Nc2ccc(Cl)nn2)cc1 | – | – | inactive | inactive |
| CN1[C@@H]2CC(OC(=O)[C@H](CO)c3ccccc3)C[C@H]1[C@@H]1O[C@@H]12 (some centres undefined) | – | – | inactive | inactive |
| O=c1cc(CO)occ1O | – | – | inactive | inactive |
| CCCCOC(=O)c1ccc(O)cc1 | – | – | inactive | inactive |
| NS(=O)(=O)c1cc2c(cc1C(F)(F)F)NC(Cc1ccccc1)NS2(=O)=O (centres undefined) | – | – | inactive | inactive |
| CN(C)CCCN1c2ccccc2CCc2ccccc21 | – | – | inactive | inactive |
| CC(=O)CCC(=O)O | – | – | inactive | inactive |
| C[C@@H](O)[C@H](N)C(=O)O | – | – | inactive | inactive |
